{
  "source": "PubChem BioAssay (Tox21)",
  "note": "Inconclusive results are not listed. Where a call stands in place of a potency, no number is given. Active and inactive are the calls of the source. Calls come from the whole dose curve.",
  "data": [
    {"biological_target": "Thyrotropin receptor (Homo sapiens) (UniProt P16473)", "sequence (P16473 whole entry, looked up)": "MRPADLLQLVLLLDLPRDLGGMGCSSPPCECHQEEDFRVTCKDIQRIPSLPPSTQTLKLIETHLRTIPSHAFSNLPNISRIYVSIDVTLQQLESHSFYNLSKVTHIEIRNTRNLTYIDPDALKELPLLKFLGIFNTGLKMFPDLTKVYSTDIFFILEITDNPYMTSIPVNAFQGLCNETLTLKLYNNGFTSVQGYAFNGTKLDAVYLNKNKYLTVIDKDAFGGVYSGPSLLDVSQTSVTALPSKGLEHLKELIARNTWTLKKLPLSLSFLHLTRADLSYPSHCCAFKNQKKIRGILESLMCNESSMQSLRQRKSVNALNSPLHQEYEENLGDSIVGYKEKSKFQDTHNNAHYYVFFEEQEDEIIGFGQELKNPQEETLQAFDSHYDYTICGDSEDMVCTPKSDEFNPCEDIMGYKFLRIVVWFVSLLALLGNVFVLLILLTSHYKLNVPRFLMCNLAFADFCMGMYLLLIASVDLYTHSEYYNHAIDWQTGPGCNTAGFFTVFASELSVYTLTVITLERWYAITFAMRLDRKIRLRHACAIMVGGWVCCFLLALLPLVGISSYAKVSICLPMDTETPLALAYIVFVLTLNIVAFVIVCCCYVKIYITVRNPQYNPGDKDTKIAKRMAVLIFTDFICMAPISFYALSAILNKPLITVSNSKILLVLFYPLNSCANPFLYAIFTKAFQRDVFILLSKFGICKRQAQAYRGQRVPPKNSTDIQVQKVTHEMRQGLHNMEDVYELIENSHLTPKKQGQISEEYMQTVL", "assay": "qHTS assay to identify small molecule antagonists of the thyroid stimulating hormone receptor (TSHR) signaling pathway (AID 1259385); note: nearly all actives have a fitted effect of over 20% in size", "conditions": "TSHR-HEK293 cAMP HTRF, TSH-stimulated antagonist mode; series mostly up to 92.4 µM", "excerpt": "U.S. Tox21 Program National Center for Advancing Translational Sciences [NCATS] NIH Chemical Genomics Center [NCGC] U.S. Environmental Protection Agency [EPA] National Institutes of Environmental Health Sciences [NIEHS] National Toxicology Program [NTP] U.S. Food and Drug Administration [FDA] Tox21 Assay Overview: TSHR is the receptor for thyrotropin (thyroid stimulating hormone or TSH), a member of the glycoprotein hormone family. TSH is released by the anterior pituitary gland and is the main regulator of thyroid gland growth and development. Upon binding circulating thyrotropin, a G-protein signal cascade activates adenylyl cyclase and […] cAMP concentration is increased. cAMP is a key second messenger involved extensively in cellular signal transduction pathways associated with the majority of G-protein coupled receptors (GPCRs). The activation of these GPCRs by neurotransmitters, lipids, nucleotides, peptides and hormones results in the activation or the inhibition of plasma membrane-bound adenylate cyclase through heterotrimeric G-proteins. A cell-based TSHR assay can be used to screen chemical compounds that modulate TSHR either in agonist or antagonist mode.\nTox21 Assay Protocol Summary: TSHR-Hek293 cells were dispensed at 800 cells/4uL/well in 1536-well white plates using a Multidrop dispenser. After the assay plates were incubated at a 37C/5% CO2 incubator for 18 hrs, 23 nL of compounds dissolved in DMSO, positive controls or DMSO only was transferred to the assay plate by a pin tool, followed by 1 ul medium containing Ro20-1724. For the antagonist mode screening, 1 uL of TSH was added on the top of the cell/compound mixtures to achieve a final agonist concentration of 1.5 ng/mL. After 30 min of incubation at room temperature, 2.5 ul/well of cAMP-d2 and 2.5 ul/well of anti-cAMP-cryptate were added respectively into the assay plates using a Flying Reagent Dispenser. The plates were incubated at room temperature for 1 hr. The fluorescence intensity in the plates was measured using an Envision plate reader. Each test compound was measured at 15 concentrations and in triplicates.", "values": [
      {"smiles": "Cc1ccc(N(C)C)cc1", "Potency": "inactive"},
      {"smiles": "c1ccc2scnc2c1", "Potency": "inactive"},
      {"smiles": "CN(C)CCOCCN(C)C", "Potency": "inactive"},
      {"smiles": "Cc1ccc2oc(=O)ccc2c1", "Potency": "inactive"},
      {"smiles": "OCCOCCN1CCN(C2=Nc3ccccc3Sc3ccccc32)CC1", "Potency": "inactive"},
      {"smiles": "O=C(O)c1ccc(C(=O)O)cc1", "Potency": "inactive"},
      {"smiles": "Oc1cccc2ccccc12", "Potency": "inactive"},
      {"smiles": "O=C1CCC(N2C(=O)c3ccccc3C2=O)C(=O)N1", "note": "(stereo not given)", "Potency": "inactive"},
      {"smiles": "C=CCNC(N)=S", "Potency": "inactive"},
      {"smiles": "COc1ccc(NC(C)=O)cc1N", "Potency": "inactive"},
      {"smiles": "O=c1[nH]c(=O)n([C@H]2CCCO2)cc1F", "Potency": "inactive"},
      {"smiles": "O=C(O)CCCCCCCCCCC(=O)O", "Potency": "inactive"},
      {"smiles": "CCCCCOC(C)=O", "Potency": "inactive"},
      {"smiles": "C=C(C)C(=O)O[C@H]1C[C@@H]2CC[C@@]1(C)C2(C)C", "Potency": "inactive"},
      {"smiles": "COCCCOc1ccnc(CS(=O)c2nc3ccccc3[nH]2)c1C", "note": "(stereo not given)", "Potency": "inactive"},
      {"smiles": "O=C(OCCOCCOC(=O)c1ccccc1)c1ccccc1", "Potency": "inactive"},
      {"smiles": "O=c1[nH]nnc2ccccc12", "Potency": "inactive"},
      {"smiles": "O=P(OC(CCl)CCl)(OC(CCl)CCl)OC(CCl)CCl", "Potency": "inactive"},
      {"smiles": "CN(C)CCC(c1ccc(Cl)cc1)c1ccccn1", "note": "(stereo not given)", "Potency": "inactive"},
      {"smiles": "N[C@@H](Cc1cc(I)c(Oc2cc(I)c(O)c(I)c2)c(I)c1)C(=O)O", "Potency": "inactive"},
      {"smiles": "O=C(Oc1ccccc1)c1ccccc1", "Potency": "inactive"},
      {"smiles": "C#C[C@]1(O)CC[C@H]2[C@@H]3CCC4=CC(=O)CC[C@@H]4[C@H]3CC[C@@]21C", "Potency": "inactive"},
      {"smiles": "CC(C)(C)[C@@H](O)[C@@H](Cc1ccc(Cl)cc1)n1cncn1", "Potency": "inactive"},
      {"smiles": "CC(C)c1ccc(S(=O)(=O)O)cc1", "Potency": "inactive"},
      {"smiles": "CC[C@H](C)C(=O)O[C@H]1C[C@@H](C)C=C2C=C[C@H](C)[C@H](CC[C@@H]3C[C@@H](O)CC(=O)O3)[C@H]21", "Potency": "inactive"},
      {"smiles": "O=S(=O)(O)c1ccc2ccccc2c1", "Potency": "inactive"},
      {"smiles": "CC(C)(N)CO", "Potency": "inactive"},
      {"smiles": "CC1CCC2CC1C2(C)C", "note": "(stereo not given)", "Potency": "inactive"},
      {"smiles": "O=C(O)c1cc(O)c(O)c(O)c1", "Potency": "inactive"},
      {"smiles": "CCCCCCCCCCCCCCO", "Potency": "inactive"},
      {"smiles": "OCCOCCOCCO", "Potency": "inactive"},
      {"smiles": "CCC(O)OC(O)CC", "note": "(stereo not given)", "Potency": "inactive"},
      {"smiles": "CN(C)CCCN", "Potency": "inactive"},
      {"smiles": "CCCCC(CC)COC(=O)CCCCC(=O)OCC(CC)CCCC", "note": "(stereo not given)", "Potency": "inactive"},
      {"smiles": "CCc1cccc(C)c1N", "Potency": "inactive"},
      {"smiles": "CC(=O)CC(=O)Nc1ccccc1C", "Potency": "inactive"},
      {"smiles": "C=C(C)C(=O)OCCOCCOCCOC(=O)C(=C)C", "Potency": "inactive"},
      {"smiles": "COc1ccc(Cl)cc1C(=O)NCCc1ccc(S(=O)(=O)NC(=O)NC2CCCCC2)cc1", "Potency": "inactive"},
      {"smiles": "COc1ccc(Nc2ccccc2)c(C)c1", "Potency": "inactive"},
      {"smiles": "c1ccc2c(c1)ccc1ccccc12", "Potency": "inactive"}
    ]}
  ]
}
